Experimental data as given in publication PMC4552634, “A New Set of Chemical Starting Points with Plasmodium falciparum Transmission-Blocking Potential for Antimalarial Drug Discovery” (PLoS ONE, 2015).
The whole screen tested about 13,000 compounds, of which about 3,200 (25%) showed an effect of 50% or more. The list shows a part of the results.

test system: P. falciparum stage V gametocytes; set-up: BacTiter-Glo ATP luminescence viability of purified stage V gametocytes in 384-well plates, per cent inhibition versus DMSO; details: 48 h, 5 µM; inhibitor

Row | Compound | % Inhibition
1 | O=C(c1ccc(-c2ccccn2)s1)N1CCc2cc3nccc(N4CCN5CCC[C@H]5C4)c3cc21 [TCMDC-140047] | 34.48%
2 | CC[C@H]1CN2CC[C@H]1C[C@H]2[C@H](O)c1cc(-c2ccc(F)cc2C)nc2ccc(OC)cc12 [TCMDC-141197] | 26.99%
3 | COc1ccc(CNC2CCCC2)cc1-c1ccc(S(=O)(=O)NCCN2CCCC2)s1 [TCMDC-132299] | 107.1%
4 | CN1CCC(C(=O)Nc2ccc(-c3ccc(-c4nc5ccccc5[nH]4)s3)cc2)CC1 [TCMDC-132179] | 54.96%
5 | CC(C)(C)[C@@H](Nc1ccc(C#N)c2ccccc12)C(=O)NC1(Cc2ccc(O)c(Br)c2)CCCC1 [TCMDC-136784] | 27.12%
6 | N#Cc1cccc(Nc2nccc(Nc3ccc(Oc4ccccc4)cc3)n2)c1 [TCMDC-138558] | -36.77%
7 | Cc1ccc(Nc2ccnc(Nc3ccc(C)c(F)c3)n2)cc1O [TCMDC-138498] | 0.05121%
8 | CS(=O)(=O)CCNCc1cccc(-c2ccc3c(Nc4ccc(Oc5ccccc5)cc4)ccnc3c2)c1 [TCMDC-138477] | 27.24%
9 | CCN(CC)CCCC(C)Nc1cc(C=Cc2ccccc2Cl)nc2cc(Cl)ccc12 (centres unmarked) [TCMDC-124294] | 59.52%
10 | O=C(/C=C/c1cccc2ccccc12)NCCCCCN1CCC(c2c[nH]c3ccccc23)CC1 [TCMDC-139208] | 101.3%
11 | O=C(C=Cc1ccc(Cl)c(Cl)c1)NCCCCCN1CCCC(CCCNC(=O)c2cccs2)C1 (stereo not drawn) [TCMDC-139576] | 12.1%
12 | c1ccc(-c2[nH]ncc2Nc2ccnc3ccccc23)nc1 [TCMDC-138641] | -8.718%
13 | NC1CCN(Cc2ccc(-c3ccc(-c4nc5ccccc5[nH]4)s3)cc2)C1 (centres unmarked) [TCMDC-133847] | 76.03%
14 | CCc1c(CCNCCCC(C)CCNCCc2ccc(OC)c(OC)c2CC)ccc(OC)c1OC (stereo not drawn) [TCMDC-132065] | 107.6%
15 | CN(C)CCCNc1ncnc2c1[nH]c1ccc(F)cc12 [TCMDC-125598] | -5.367%
16 | CCCCCCN1CCCN(Cc2ccc(C(=O)Nc3cccc(CC)c3)cc2)CC1 [TCMDC-136412] | -23.63%
17 | CCC(C)NC(=O)CN1CN(c2ccccc2)C2(CCN(C(=O)c3ccc(C(C)(C)C)cc3)CC2)C1=O (centres unmarked) [TCMDC-125176] | -75.94%
18 | CN1CCCN(c2ccnc3cc4c(cc23)N(C(=O)c2ccc(Cl)c(Cl)c2)CC4)CC1 [TCMDC-140242] | 99.6%
19 | Oc1ccccc1CNC1CCCCC1NCc1ccccc1O (stereo not drawn) [TCMDC-138468] | 62.18%
20 | CCOCc1cnc(C)nc1NCC(=O)c1c(C)[nH]c2cc(C)ccc12 [TCMDC-124067] | -5.397%
21 | Cn1c(NC(=O)CCCCCNC(=O)c2ccc(O)c(-c3ccc(Cl)c(Cl)c3)c2)nc2ccccc21 [TCMDC-140880] | 4.339%
22 | COc1ccc(OC)c2c1CCN(CCN1CCC(C(=O)Nc3ccc(C(=O)Nc4ccc(Cl)cc4)cc3)CC1)C2 [TCMDC-138820] | 2.402%

Row | Compound | % Inhibition
23 | CC(=O)c1cccc(NC(=O)C2c3ccccc3C(=O)N(CC(C)C)C2c2cccs2)c1 (stereo not drawn) [TCMDC-124756] | 54.72%
24 | Cc1c(CC(=O)N(C)C2CCN(CCCCCNC(=O)/C=C/c3ccc(Cl)c(Cl)c3)CC2)sc2ccc(Cl)cc12 [TCMDC-139994] | -4.891%
25 | Cc1c(C)c2c(c(C)c1O)CCC(C)(CCC(=O)O)O2 (stereo not drawn) [TCMDC-131686] | -4.216%
26 | N#Cc1cccc(NC(=O)Nc2ccc(-c3cccc(-c4nc5ccc(F)cc5[nH]4)c3)cc2)c1 [TCMDC-133199] | 24.35%
27 | COc1cccc2cc(C(=O)N[C@@H](CC(C)C)C(=O)Nc3cc(F)ccc3Br)oc12 [TCMDC-135547] | 2.093%
28 | CCCCCCN1CCC(NCc2cccc(-n3ccnc3)c2)CC1 [TCMDC-141664] | 11.65%
29 | Cc1[nH]c(C)c(-c2ccc(-c3cc(C(F)(F)F)cc(C(F)(F)F)c3)nc2)c(=O)c1Br [TCMDC-136015] | 76.88%
30 | O=C(CNC(=O)c1ccc(O)cc1)Nc1cccc(-c2cccc(-c3nc4ccc(C(F)(F)F)cc4[nH]3)c2)c1 [TCMDC-136816] | 11.2%
31 | COc1ccc2nccc(NC(=O)N3CCC(NCc4cc5c(F)ccc(F)c5[nH]4)CC3)c2n1 [TCMDC-140784] | -20.31%
32 | COc1ccc(-c2cccc(NC(=O)c3ccc(Cl)cc3)c2)cc1CN1CCCN(C)CC1 [TCMDC-132602] | -35%
33 | OCCN1CCN(Cc2ccc(-c3cccc(-c4nc5ccc(F)cc5[nH]4)c3)cc2)CC1 [TCMDC-133032] | -6.536%
34 | COc1ccc(Nc2ncc3c(-c4cccc(NC(=O)CC(C)C)c4)c[nH]c3n2)cc1OC [TCMDC-135246] | 51.08%
35 | COc1ccc2nccc([C@@H](O)CN3CCC(NCCOc4ccccc4C#N)CC3)c2c1 [TCMDC-140712] | 9.495%
36 | CN(C)CCOc1ccc(/C(=C(/CCCn2ccnc2)c2ccccc2)c2ccc(O)cc2)cc1 [TCMDC-138900] | -20.55%
37 | CCOC(=O)c1ccc(N=C2SC(=Cc3cc(Br)ccc3O)C(=O)N2C)cc1 [TCMDC-125656] | 2.309%
38 | CC(C)CCN1CCCN(Cc2ccc(C(=O)Nc3ccc(Cl)cc3)cc2)CC1 [TCMDC-136413] | 0.3374%
39 | O=C(NCCc1ccc(F)cc1)c1ccc(N2CCN(c3ccncc3)CC2)nc1 [TCMDC-134585] | 1.059%
40 | COc1ccc(CNc2nc(NCCc3ccccc3)c3cc(OC)c(OC)cc3n2)cc1OC [TCMDC-132019] | 85.76%
41 | Cc1noc(C)c1-c1ccc2c(Nc3ccccc3C(C)(C)C)c(C(=O)NCc3cccc4ccccc34)cnc2c1.Cl [TCMDC-136375] | -44.64%
42 | Cc1nc2ccc3ccc(CNc4ccc5c(c4)CN([C@H](CCC(=O)O)C(=O)O)C5=O)cc3c2c(=O)[nH]1 [TCMDC-138033] | 21.85%
43 | COc1ccc2c(NN=Cc3ccccc3Cl)cc(C)nc2c1 [TCMDC-142079] | 78.38%
44 | O=C(Nc1cc(C(F)(F)F)ccc1Cl)c1ccc(Cn2cc(Br)cn2)cc1 [TCMDC-124912] | -0.3608%
